Test results reported in PubChem BioAssay AID686979 (National Center for Advancing Translational Sciences (NCATS), 2013).
The campaign covered roughly 420,000 compounds. About 50,000 (12%) were called active. Roughly 26% stayed inconclusive and do not appear here. Shown is part of a subset that was picked to be rich in actives. Unmarked numbers belong to inactive results. Calls follow the shape of the dose curve; as a rule, active = well fitted inhibition curve with a large enough effect; inconclusive = small, poorly fitted or top-dose-only effect; inactive = flat fitted curve, though single readings scatter.

test: qHTS for Inhibitors of human tyrosyl-DNA phosphodiesterase 1 (TDP1): qHTS in cells in presence of CPT; settings: chicken DT40 Tdp1-/-;hTDP1 cells + 20 nM CPT, ATP luminescence, 48 h; series mostly up to 46.2 µM; activity change, negative = growth inhibition: at the top concentration; also: nearly all actives have a fitted effect of over 55% in size
From the text: Human tyrosyl-DNA phosphodiesterase 1 (TDP1) is a novel repair gene, and we propose to use it as a new target for anticancer drug development. TDP1 is not an essential protein, but under treatment with topoisomerase I poison (camptothecin: CPT), TDP1 works as a critical factor for cell survival. To directly identify novel TDP1 inhibitors active in a cellular environment, we have knocked-out the Tdp1 gene in chicken DT40 cells (Tdp1-/-) and generated a complemented counterpart cells that contains a stable transfection of the human TDP1 gene (Tdp1-/-;hTDP1 cells). For the primary screen, Tdp1-/-;hTDP1 cells will be exposed to small molecules in the presence or absence of CPT, and their growth kinetics will be evaluated after 48 hours by measuring ATP activity. […] The hit compounds will then be evaluated in the presence or absence of CPT using Tdp1-/- cells. […] In tertiary assays, biochemical gel-based assays will be used to assess whether the hit compounds specifically target TDP1. To this end, we have screened this cell line against the MLSMR in two primary screens. In one screen we add CPT and in the other we screen in the absence of CPT; this AID represents the screen where CPT was present. NIH Chemical Genomics Center [NCGC] NIH Molecular Libraries Probe Centers Network [MLPCN] MLPCN Grant: MH095538 Assay Submitter (PI): Yves Pommier, NCI
DT40-hTDP1 cells with 20 nM Camptothecin (add 20 microL of 1 mM CPT stock in 1 L of cell culture medium) were dispensed at 400 cells/5microL/well in tissue culture treated 1536-well white wall/solid bottom assay plates (Greiner Bio-One North America, NC, U.S.A.) using a Multidrop Combi 8 channel dispenser (Thermo Fisher, Waltham, MA, USA). 23 nL compounds and controls were transferred using the pin tool (Kalypsys, San Diego, CA, USA) to the assay plates. The assay plates were then incubated at 37 masculineC for a minimum 48 hr. Three microL of Cell Titer Glo solution was added to the plates and incubated at RT in dark for 30 min. Luminescence was read using ViewLux (Perkin Elmer) with 1 sec exposure slow speed, high gain and 2x binning.
% is scaled to controls: 0 for no effect and ±100 for the full control effect; potency is read from the fitted curve at half-maximal effect.

Row | Compound | activity change, negative = growth inhibition [%] | Potency
1 | COc1ccc2c(c1)O/C(=C\c1ccccc1O)C2=O | 0.283 | 
2 | COc1ccccc1N1CCN(CC(=O)NCCc2ccc(S(N)(=O)=O)cc2)CC1 | 3.09 | 
3 | O=C(CNC(=O)N1CC(=O)Nc2ccccc21)Nc1ccc(Br)cc1F | 6.9 | 
4 | O=C(NC1CCCC1)c1ccc(Br)s1 | -20.1 | 
5 | Cc1ccc2c(c1)N(CC(=O)NCC1CCCO1)C(=O)CO2 (stereo not drawn) | 2.88 | 
6 | O=C(NCc1nnc(SCC(=O)N2CCCCCC2)o1)c1ccc(F)cc1 | 3.58 | 
7 | CCN(CC)c1ccc(NC(=O)CN2CCN(c3ccccn3)CC2)cc1 | -21.9 | 
8 | COC(=O)Cc1c(-c2[nH]c3ccccc3c2CC(=O)OC)[nH]c2ccccc12 |  | 20.6 µM (active)
9 | O=C(Nc1ccc(Cl)c(C(F)(F)F)c1)C1Cc2c(-c3ccccc3Oc3ccccc3)ccnc2O1 (stereo not drawn) |  | 18.4 µM (active)
10 | Clc1ccc(C[n+]2cc(-c3ccc(Cl)cc3)n3c2CCC3)cc1 |  | 4.61 µM (active)
11 | CCCN(CCC)C(=O)C1CCCN(c2ncnc3c2nc2n3CCCCC2)C1 (stereo not drawn) |  | 14.6 µM (active)
12 | CC1(C)CC(=O)C2=C(C1)Nc1cc(C(=O)c3ccccc3)ccc1NC2c1ccccn1 (stereo not drawn) | 4.03 | 
13 | CSc1ncccc1C(=O)OCc1ccc(Br)cc1 | 5.07 | 
14 | Cc1ccc(NC(=O)CSc2nnc(COc3ccccc3C)o2)cc1 | -0.121 | 
15 | Cc1ccc(S(=O)(=O)N2CC(O)C[C@H]2C(=O)OCC(=O)Nc2ccc(N3CCOCC3)cc2)cc1C (stereo partly drawn) | -0.832 | 
16 | O=C1C2C3C=CC(C3)C2C(=O)N1c1ncc([N+](=O)[O-])s1 (stereo not drawn) | 23.9 | 
17 | Cn1c(SCC(=O)Nc2ccc(N3CCOCC3)cc2)nnc1C(F)(F)F | -0.589 | 
18 | COc1ccc(OC)c(C(c2nnnn2C(C)(C)C)N2CCc3ccccc3C2)c1 (stereo not drawn) |  | 20.6 µM (active)
19 | O=C(CN1CCN(S(=O)(=O)c2cc(Cl)ccc2Cl)CC1)c1ccc(O)c(O)c1 |  | 9.2 µM (active)
20 | Cc1ccccc1Nc1nn2c(=O)c3ccc(C(=O)NCCc4ccc(Cl)cc4)cc3nc2s1 |  | 5.8 µM (active)
21 | C/C(=N\NC(=O)C(N)=O)c1ccc2c(c1)OCCO2 | 13.6 | 
22 | Cn1nccc1NC(=O)Nc1ccc(OC(F)(F)F)cc1 | -27.1 | 
23 | COc1ccc(OCc2ccc(-c3nc(C#N)c(N4CCN(c5ccccc5)CC4)o3)o2)cc1 | 1.42 | 
24 | Cc1cc(Cl)ccc1NNC(=O)c1snnc1C | -14.9 | 
25 | O=C(Nc1cccc2cccnc12)c1cccc2c(Br)cccc12 | -12.4 | 
26 | O=C(Nc1nnc(-c2ccc(Cl)cc2)o1)c1ccccc1Br |  | 23.1 µM (active)
27 | Cc1noc(C)c1S(=O)(=O)N(C)C[C@H]1Oc2c(NC(=O)Nc3ccc4c(c3)OCO4)cccc2C(=O)N([C@H](C)CO)C[C@@H]1C | -4.03 | 

Row | Compound | activity change, negative = growth inhibition [%] | Potency
28 | Oc1c(C(c2ccccn2)N2CCOCC2)ccc2cccnc12 (stereo not drawn) |  | 16.4 µM (active)
29 | O=C(NCCS(=O)(=O)NCc1ccc(Cl)cc1)c1ccccc1 | -3.08 | 
30 | CC(C)CN1CCNC(=O)C1CC(=O)N(C)CC1CCOCC1 (stereo not drawn) | -7.75 | 
31 | COc1ccc(CCNC(=O)/C(C#N)=C2\N=C(NC(=O)c3cccs3)c3ccccc32)cc1 |  | 10.3 µM (active)
32 | O=C(CN1C(=O)NC2(CCCCCC2)C1=O)NCc1cccs1 | -0.308 | 
33 | CCC(=O)N1c2ccccc2NC2=C(C(=O)CCC2)C1c1ccco1 (stereo not drawn) | 25.3 | 
34 | CCOC(=O)C(C(=O)OCC)C(C#N)c1ccccc1 (stereo not drawn) | -4.24 | 
35 | O=C(CSc1nnc(CNC(=O)c2ccccc2)n1-c1ccc(F)cc1)Nc1ccccc1F | -13.6 | 
36 | O=C(Nc1ccc2c(c1)OCCO2)c1cnccn1 | -10.2 | 
37 | O=C(Nn1c(-c2ccc(Cl)cc2)nc2ccccc2c1=O)c1cccnc1Cl | 4.95 | 
38 | Cc1cc(N2C(=O)C(=O)/C(=C(/O)c3ccccc3)C2c2cccc(Br)c2)no1 (stereo not drawn) | -28.5 | 
39 | O=C(CCN1C(=O)C2CCCCC2C1=O)Nc1ccc(OC(F)F)cc1 (stereo not drawn) | 0.993 | 
40 | O=C(NCCSc1ncc(-c2ccccc2)[nH]1)c1ccco1 | -27.8 | 
41 | COc1ccc(C(=O)NC(Cc2ccc(OC(=O)c3ccc(OC)cc3)cc2)C(=O)O)cc1 (stereo not drawn) | -1.18 | 
42 | CCOC(=O)Cn1c(=O)n(Cc2ccc(OC)cc2)c(=O)c2cccnc21 | 19.7 | 
43 | CC1(C)C=Cc2c(ccc3c2OC[C@@H](c2ccc(O)cc2O)C3)O1 |  | 25.9 µM (active)
44 | Cc1ccccc1NC(=O)C1CCN(C(=O)NC2CCCCC2)CC1 | 17.2 | 
45 | CCOC(=O)c1sc(NC(=O)CSc2nnc(-c3ccco3)o2)c(C(=O)OCC)c1C | -25.3 | 
46 | CCNC(=O)C1(C)CCCN1C(=O)c1ccc(N(C)C)cc1 (stereo not drawn) | -2.17 | 
47 | Cc1cccc(NC(=O)Nc2ccc(OCc3ccccc3)cc2)n1 | -26.1 | 
48 | Cc1ccc(S(=O)(=O)Nc2nc(C)cc(-n3nc(C)cc3C)n2)cc1 | -29.3 | 
49 | Cc1nc(SCC(=O)Nc2cc(C)on2)c2c(C)c(C)sc2n1 | -1.85 | 
50 | O=[N+]([O-])c1ccccc1/C=C/CN1CCCC(CO)C1 (stereo not drawn) | -0.367 | 
51 | COc1ccccc1CNC(=O)COC(=O)c1cccs1 | -22.4 | 
52 | Cc1ccc(S(=O)(=O)NCC(=O)NNC(=O)c2ccc(Br)cc2)cc1C | 8.9 | 
53 | O=C1c2ccccc2C(=O)C1C(=O)C1CC1 | -101 | 
